Source: PubChem (University of Pittsburgh Molecular Library Screening Center)
The sample as a whole holds a higher share of hits than the screen did.
HIV RNase H inh-1 – inhibitors of HIV-1 reverse transcriptase RNase H; RT-RNase H RNA/DNA duplex cleavage, fluorescence; inhibition, % at 10 µM; 65,000 compounds, 1.9% hits; AID 565; in the data active means inhibition above about 50%
HIV RNase H inh-2 – confirmation of HIV-1 reverse transcriptase RNase H inhibitors | shares compounds with HIV RNase H inh-1 | 1,000 compounds, 39% hits | Recombinant RT RNase H, fluorescent RNA/DNA duplex cleavage | inhibition, % at 10 µM; in the data active means inhibition above about 48%; inconclusive means no clear call, values can overlap the other calls
* marks the source's active call; other numbers are inactive results; ? = inconclusive.

SMILES	HIV RNase H inh-1	others
COC(=O)c1sc(NC(C)=O)c(C(=O)OC)c1C	58*	HIV RNase H inh-2=0
COc1ccc(S(C)(=O)=O)cc1S(C)(=O)=O	2
COc1ccccc1-c1nnc2n1N=C(c1ccc(O)c(O)c1)CS2	94*	HIV RNase H inh-2=58*
O=C(c1cccc(Cl)c1)N1CCN(C(=O)c2ccco2)CC1	-8
O=C(Nc1ccccc1N1CCCC1)c1ccc2c(c1)OCO2	-30
N#Cc1c(N)sc(=S)c2c1CCCC2	67*	HIV RNase H inh-2=-6
O=C1CC(c2ccc3c(c2)OCO3)CN1 (configuration not stated)	-2
COc1ccc(NC(=O)c2nc[nH]c2C(=O)Nc2ccccc2C)cc1	-76
Cn1cnnc1SCC(=O)Nc1ccccc1	-5
O=C(O)C1C2C=CC(O2)C1C(=O)NCCCn1ccnc1 (configuration not stated)	-10
CC(=O)Nc1ccc(NC(=O)CNS(=O)(=O)c2ccc(C)cc2)cc1	1
COc1ccc(-n2nnc3c(SCC(=O)N4CCN(c5ccccc5)CC4)ncnc32)cc1	-3
COc1cccc(-c2nc(-c3ccccc3)no2)c1	-17
Cc1ccc(-n2nc(C)c3c2OC(N)=C(C#N)C3c2ccc(F)cc2)cc1 (configuration not stated)	40
Cn1ccnc1P(=S)(c1nccn1C)N1CCOCC1	87*	HIV RNase H inh-2=62*
O=C(COC(=O)c1ccc(S(=O)(=O)N2CCOCC2)cc1)Nc1nc(-c2ccccc2)cs1	-3
CCNc1nc2c(c(=O)n(Cc3ccccc3)c(=O)n2C)n1Cc1ccccc1	-2
CCOC(=O)CSc1nc2c(c(=O)n(C)c(=O)n2C)n1CCCc1ccccc1	-12
CCOc1ccccc1COC(=O)c1cccc(-n2cnnn2)c1	-73
O=C1CC(c2cccc(Cl)c2)Cc2nc(N3CCN(c4ccccc4)CC3)ncc21 (configuration not stated)	3
N#Cc1cc2c(nc1SCC(=O)Nc1sc3c(c1C#N)CCC3)CCCCC2	66*	HIV RNase H inh-2=23
Cc1cccc(NC(=O)c2sc3nc(-c4ccc(F)cc4)cn3c2C)n1	33
Nc1cc(C(=O)O)ccc1N1CCCCCC1	-11
COc1ccccc1NC(=O)c1nc[nH]c1C(=O)Nc1ccccc1OC	83*	HIV RNase H inh-2=41
Cc1cccc2sc(NC(=O)C3CCCO3)nc12 (configuration not stated)	-15
SMILES	HIV RNase H inh-1	others
Cc1cc(Nc2ccc(C)c(Br)c2)n2nc(C)nc2n1	-19
CCCCN(C)CCNC(=O)c1ccc2c(c1)NC(=O)C(N1CCCCC1)S2 (configuration not stated)	-3
Cc1cc2oc(=O)cc(CN3CCN(C/C=C/c4ccccc4)CC3)c2cc1O	13
O=C(O)CC(NC(=O)C(c1ccccc1)c1ccccc1)c1ccco1 (configuration not stated)	-12
Cc1nn(C)c(C)c1S(=O)(=O)N(CC(=O)NCCN1CCOCC1)c1ccc(C(C)C)cc1	1
Cn1cnnc1SCc1ccc(C(=O)n2ncc(C#N)c2N)cc1	-7
Oc1cc(NCc2cccnc2)ccc1-c1nc2ccccc2o1	1
CCC(CO)NCc1ccc2c(c1)n(C)c(=O)n2C (configuration not stated)	1
O=C(CN1CCCN(S(=O)(=O)c2ccc(Br)cc2)CC1)Nc1ccc2cn[nH]c2c1	-21
C[N+](C)(C)C/C=C1/COCO1	-13
COc1ccc(OCC(=O)Nc2cccc(-c3nc4ccccc4o3)c2)cc1	9
CC(C)c1ccc(-c2nnn(Cc3nc4ccccc4s3)n2)cc1	-16
COC(=O)c1ccc(CSc2nc3scc(-c4cccs4)c3c(=O)[nH]2)o1	24
COc1ccc(C(=O)Nc2oc(-c3ccccc3)c(-c3ccccc3)c2C#N)cc1OC	62*	HIV RNase H inh-2=?
COc1ccc(C(=O)Nc2ccccc2NC(=O)c2ccco2)cc1OC	-2
Cc1cc2nnc(SCc3ccccc3)n2c(N)n1	23
Cc1sc(NC(=O)CSc2nnc(-c3ccc(F)cc3)o2)c(C#N)c1C	6
O=C(NC1CCCCC1)NC1(C(=O)NCCCN2CCOCC2)CCCCC1	-5
Cc1cc(N2CCCC2=O)cc(C)c1CN1C(=O)c2ccccc2C1=O	-13
CCS(=O)(=O)n1nc(-c2ccco2)nc1SC	-3
COc1cc(C2C(C#N)=C(N)Oc3n[nH]c(C)c32)cc2c1OCO2 (configuration not stated)	3
CN(CC1CCCO1)S(=O)(=O)c1ccc(C(=O)Nc2nc3cc4c(cc3s2)OCO4)cc1 (configuration not stated)	12
O=C1CCCc2nc(N3CCc4ccccc43)ncc21	3
Cc1cccc(-n2ccnc2SCC(=O)Nc2cc(C)on2)c1	-43
Cc1c(C(=O)O)sc(=S)n1-c1ccccc1	5
SMILES	HIV RNase H inh-1	others
CCN(CC)S(=O)(=O)c1ccc(F)c(C(=O)NCCC(C)C)c1	5
N#CC1=C2SCN(c3ccccc3)CN2C(=O)CC1c1ccccc1Cl (configuration not stated)	67*	HIV RNase H inh-2=26
COC(=O)c1ccc2c(=O)n(CC3CCCO3)c(SCC(=O)Nc3ccccc3OC)nc2c1 (configuration not stated)	-13
COc1ccc(-c2ocnc2C(=O)Nc2ccccc2N2CCCCC2)cc1	76*	HIV RNase H inh-2=45
COc1ccc(C(=O)Nc2ccccc2C(=O)NC(C(=O)NCc2ccco2)C(C)C)cc1 (configuration not stated)	82*	HIV RNase H inh-2=7
COCCn1nnnc1C(c1ccccc1OC)N1CCc2ccccc2C1 (configuration not stated)	1
COc1ccc(Cc2nc(-c3cccs3)no2)cc1OC	72*	HIV RNase H inh-2=12
Cc1noc(NS(=O)(=O)c2ccc(NC(=O)CSc3nc4c(cc3C#N)CCCC4)cc2)c1C	11
O=C1C2ON(c3ccc(Br)cc3)C(c3cccnc3)C2C(=O)N1C1CCCCC1 (configuration not stated)	64*	HIV RNase H inh-2=33
CC(C)(C)n1nnnc1C(c1cccnc1)N1CCN(C2CCCCC2)CC1 (configuration not stated)	-7
CCOC(=O)N1CC=C2C(C#N)=C(N)C(C#N)(C#N)[C@H](c3ccc(OCC)c(OCC)c3)[C@H]2C1	4
COc1ccc(NS(=O)(=O)c2cc(OC)ccc2NC(=O)c2cc(C)oc2C)cc1	2
Cc1nc2cc(C(=O)O)ccc2s1	4
CCC(NS(=O)(=O)c1ccc(C)cc1)C(=O)Nc1ccc(NC(C)=O)cc1 (configuration not stated)	31
C=CCn1c(SCC(=O)Nc2ccc3c(c2)OCO3)nnc1-c1ccccc1O	-2
CCOc1ccc(N2C(=O)CC(n3nc(C)cc3C)C2=O)cc1 (configuration not stated)	-4
O=C(c1ccco1)N1CCN(C(=O)c2cc(-c3ccccn3)nc3ccc(Cl)cc23)CC1	69*	HIV RNase H inh-2=1
COc1ccc(NC(=O)CSc2nccc(C)n2)cc1	-11
O=S(=O)(/N=C(/Nc1cc(N2CCOCC2)ncn1)c1ccccc1)c1ccccc1	-14
CC(=O)Nc1ccc2nc(-c3cccs3)[nH]c2c1	-1
Cc1csc2c(C#N)c(=O)c3c(n12)CCC3	-27
CCn1cc(C(=O)NCc2ccco2)c(=O)c2cc(S(=O)(=O)N3CCC(C)CC3)ccc21	-22
